“And” between values parts separate entries of the source, which are not always exact repeats. Identical values can stand only once. Results filed as inconclusive are left out. The source made the active and inactive calls. Unless noted, calls come from the whole dose curve; as a rule, active = well fitted curve in the direction sought with a large enough effect in the repeat runs; inconclusive = weak or mixed curves; inactive = no such curve, though single readings can be large; an effect the other way counts as inactive or inconclusive.
Experiments:
[1] = Caspase-3/7 induction in HepG2 cells by small molecules, qHTS assay (AID 1346978); note: nearly all actives have a fitted effect of over 15% in size
Method in brief: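 Wild-type HepG2 cells (2,000/well) were settled 5 h at 37 C, 5% CO2, then exposed to compounds in DMSO for 17 h. Caspase-3/7 activity was read by luminescence 30 min after adding Caspase-Glo 3/7 reagent at room temperature.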

[2] = Caspase-3/7 induction in CHO-K1 cells by small molecules, qHTS cell viability counter screen (AID 1346979); note: nearly all actives have a fitted effect of over 35% in size; note: potency is the fitted concentration of half-maximal effect
Method in brief: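 Wild-type CHO-K1 cells (1,500/well) treated with compound after 5 h plating; after 16 h at 37C, viability read as CellTiter-Fluor fluorescence following 1 h reagent incubation, in the same wells as the caspase read.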

[3] = Caspase-3/7 induction in CHO-K1 cells by small molecules, qHTS assay (AID 1346980); note: nearly all actives have a fitted effect of over 15% in size
Method in brief: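 Wild-type cells were seeded at 1,500 per well and settled 5 hr at 37 C, 5% CO2, then exposed to DMSO-dissolved compounds for 17 hr. Caspase-Glo 3/7 reagent was added, and luminescence was read after 30min at room temperature.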

[4] = Caspase-3/7 induction in HepG2 cells by small molecules, qHTS cell viability counter screen (AID 1346981); note: nearly all actives have a fitted effect of over 30% in size; note: potency is the fitted concentration of half-maximal effect; for activity change, negative = cytotoxicity: series mostly up to about 92 µM
Method in brief: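 In this quantitative HTS counter screen, compounds delivered in DMSO were left on unmodified HepG2 cells for 16 hr at 37 C. Viability was then determined fluorometrically with CellTiter-Fluor, in parallel with caspase-3/7 induction in the same wells.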

[5] = target: Nuclear receptor subfamily 1 group I member 2 (Homo sapiens) (UniProt O75469); assay: Human pregnane X receptor (PXR) small molecule agonists, qHTS assay (AID 1346982); note: nearly all actives have a fitted effect of over 35% in size; note: potency is the fitted concentration of half-maximal effect
Sequence of Nuclear receptor subfamily 1 group I member 2 (Homo sapiens) (O75469 whole entry, looked up): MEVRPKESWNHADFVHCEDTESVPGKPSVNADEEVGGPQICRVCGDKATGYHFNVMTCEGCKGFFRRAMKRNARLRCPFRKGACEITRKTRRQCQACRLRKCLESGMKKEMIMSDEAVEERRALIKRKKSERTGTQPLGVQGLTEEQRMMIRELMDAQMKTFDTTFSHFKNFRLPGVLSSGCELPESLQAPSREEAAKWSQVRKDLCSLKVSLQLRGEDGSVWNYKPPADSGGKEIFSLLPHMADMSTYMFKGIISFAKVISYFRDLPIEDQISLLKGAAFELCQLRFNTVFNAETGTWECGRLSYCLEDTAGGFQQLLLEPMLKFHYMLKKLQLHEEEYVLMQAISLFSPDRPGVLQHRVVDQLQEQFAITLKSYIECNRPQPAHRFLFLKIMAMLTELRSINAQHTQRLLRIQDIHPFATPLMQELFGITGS
Method in brief: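 Reporter HepG2 cells expressing PXR-Luc are cultured in charcoal-stripped FBS (5%), treated with compounds for 24 hr at 37 C, and assayed by ONE-Glo luminescence after 30 min at room temperature.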

[6] = target: Acetylcholinesterase (Homo sapiens) (UniProt P22303); assay: Acetylcholinesterase (AChE) small molecule antagonists: colormetric cell-based qHTS assay (AID 1347395; calls by dose curve; note: nearly all actives have a fitted effect of over 30% in size)
Sequence of Acetylcholinesterase (Homo sapiens) (P22303 whole entry, looked up): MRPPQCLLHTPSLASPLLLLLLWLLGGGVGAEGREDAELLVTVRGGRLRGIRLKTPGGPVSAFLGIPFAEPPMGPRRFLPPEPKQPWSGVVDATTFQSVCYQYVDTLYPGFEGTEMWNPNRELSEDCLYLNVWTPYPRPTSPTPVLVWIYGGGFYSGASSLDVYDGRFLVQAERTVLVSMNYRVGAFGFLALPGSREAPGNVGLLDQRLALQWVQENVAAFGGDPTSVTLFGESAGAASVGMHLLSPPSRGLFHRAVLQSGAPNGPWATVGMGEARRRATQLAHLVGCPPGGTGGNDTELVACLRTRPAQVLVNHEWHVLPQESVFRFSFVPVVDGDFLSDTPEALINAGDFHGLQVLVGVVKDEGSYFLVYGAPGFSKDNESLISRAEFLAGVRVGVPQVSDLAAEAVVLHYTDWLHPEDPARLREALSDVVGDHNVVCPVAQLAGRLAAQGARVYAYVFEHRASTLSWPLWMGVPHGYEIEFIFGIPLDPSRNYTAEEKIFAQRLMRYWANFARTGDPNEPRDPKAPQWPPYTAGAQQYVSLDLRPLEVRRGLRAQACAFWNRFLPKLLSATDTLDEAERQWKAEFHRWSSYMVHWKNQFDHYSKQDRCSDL
Method in brief: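 SH-SY5Y cells attached overnight, exposed to compound 30 min at 37 C, then given DTNB/acetylthiocholine; after 90 min at 37 C, colorimetric thiocholine read gives cellular AChE activity.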

[7] = target: Acetylcholinesterase (Homo sapiens) (UniProt P22303); assay: Acetylcholinesterase (AChE) small molecule antagonists: enzyme-based qHTS assay (AID 1347397; calls by dose curve; note: nearly all actives have a fitted effect of over 55% in size); settings: Potency: AChE enzyme activity inhibition; outcome: AChE enzyme activity inhibition
Method in brief: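 Tox21 library chemicals are tested in qHTS format against recombinant human AChE. The enzyme, dispensed at 50 mU/mL, sits with compound for 30 min at room temperature. A DTNB–acetylthiocholine cocktail follows, and colour is read after 10 min.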

[8] = target: Acetylcholinesterase (Homo sapiens) (UniProt P22303); assay: Acetylcholinesterase (AChE) small molecule antagonists: fluorescence cell-based qHTS assay (AID 1347398; calls by dose curve; note: nearly all actives have a fitted effect of over 50% in size); settings: Potency: AChE activity; outcome: AChE activity
Method in brief: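 Cellular AChE inhibition: SH-SY5Y cells treated with test chemical for 30 min at 37 C, then acetylthiocholine hydrolysis followed over 40 min at room temperature via thiocholine-reactive Thiolite Green fluorescence (490/520 nm).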
% is set by controls: 0 for no effect and ±100 for the full control effect.

CCCCCCCCCCCCCCCl
inactive: Potency [1] | Potency [2] | Potency [3] | Potency [4] | Potency [6] | Potency [7]
active: Potency [5] 61.4 µM

CC(C)[C@@H](C(=O)O[C@@H](C#N)c1cccc(Oc2ccccc2)c1)c1ccc(Cl)cc1
active: Potency [2] 27.7 µM | Potency [5] 5.53 µM and 9.69 µM
inactive: Potency [1] | Potency [3] | Potency [4] | Potency [6] | Potency [7] | Potency [8]

O=C(O)c1cc(I)cc(I)c1I
inactive: Potency [1] | Potency [2] | Potency [3] | Potency [4] | Potency [5] | Potency [6] | Potency [7] | Potency [8]

CCCCC(CC)COC(=O)c1c(Br)c(Br)c(Br)c(Br)c1C(=O)OCC(CC)CCCC (stereo not given)
active: Potency [5] 16.8 µM
inactive: Potency [1] | Potency [2] | Potency [3] | Potency [4] | Potency [6] | Potency [7]

CCCN(CCC)c1c([N+](=O)[O-])cc(C(C)C)cc1[N+](=O)[O-]
active: Potency [5] 23.8 µM
inactive: Potency [1] | Potency [2] | Potency [3] | Potency [4] | Potency [6] | Potency [7] | Potency [8]

Cc1nc2ccccc2c(=O)n1-c1ccccc1Cl
active: Potency [2] 26.7 µM | Potency [4] 26.7 µM | Potency [5] 21.2 µM
inactive: Potency [1] | Potency [3] | Potency [6] | Potency [7] | Potency [8]

CCCBr
inactive: Potency [1] | Potency [2] | Potency [3] | Potency [4] | Potency [5] | Potency [6] | Potency [7]

CON(C)C(=O)Nc1ccc(Cl)cc1
inactive: Potency [1] | Potency [2] | Potency [3] | Potency [4] | Potency [6] | Potency [7] | Potency [8]
active: Potency [5] 48.6 µM

Cc1ccc2c(C)cccc2c1
inactive: Potency [1] | Potency [2] | Potency [3] | Potency [4] | Potency [5] | Potency [6] | Potency [7] | Potency [8]

Nc1ccccc1C(=O)OCCc1ccccc1
inactive: Potency [1] | Potency [2] | Potency [3] | Potency [4] | Potency [6] | Potency [7]
active: Potency [5] 48.8 µM and 30.6 µM

O=C(O)C(Cl)(Cl)Br
inactive: Potency [1] | Potency [2] | Potency [3] | Potency [4] | Potency [5] | Potency [6] | Potency [7]

O=C1c2ccccc2C(=O)N1SC(Cl)(Cl)Cl
active: Potency [2] 4.27 µM and 5.45 µM | Potency [4] 24.3 µM | Potency [5] 6.03 µM
inactive: Potency [1] | Potency [3] | Potency [6] | Potency [7]

C=CCSSCC=C
inactive: Potency [1] | Potency [2] | Potency [3] | Potency [4] | Potency [5] | Potency [6] | Potency [7] | Potency [8]

CCCCCCCCCCCCN=C(N)N
inactive: caspase activation [1] -1.34% [at 3.27 µM] | activity change, negative = cytotoxicity [2] -4.73% [at 3.27 µM] | caspase-3/7 activation [3] -1.72% [at 3.27 µM] | activity change, negative = cytotoxicity [4] -9.99% [at 3.27 µM] | activation [5] 13.3% [at 3.27 µM] | activity, negative = inhibition [6] -5.91% [at 4.07 µM] | activity change, negative = inhibition [7] -1.29% [at 4.07 µM]

OCCSSCCO
inactive: Potency [1] | Potency [2] | Potency [3] | Potency [4] | Potency [5] | Potency [6] | Potency [7] | Potency [8]

CCOc1cccc(C2(N3CCN(c4ccccc4)CC3)CCC(C)CC2)c1 (stereo not given)
inactive: Potency [1] | Potency [2] | Potency [3] | Potency [4] | Potency [5] | outcome [6] | outcome [7] | outcome [8]

C=CCc1ccccc1O
inactive: Potency [1] | Potency [2] | Potency [3] | Potency [4] | Potency [5] | Potency [6] | Potency [7] | Potency [8]

CCCCCCCCCCCCN(C)C
inactive: Potency [1] | Potency [2] | Potency [3] | Potency [4] | Potency [5] | Potency [6] | Potency [7] | Potency [8]

O=C([O-])c1ccccn1.O=C([O-])c1ccccn1.O=C([O-])c1ccccn1.[Cr+3]
inactive: Potency [1] | Potency [2] | Potency [3] | Potency [4] | Potency [5] | Potency [6] | Potency [7] | Potency [8]

CCC(=O)O[C@@H]1C=C2CCC3C(CCC4(C)C3CC[C@@H]4OC(=O)CC)C2CC1 (stereo not given in full)
inactive: Potency [1] | Potency [2] | Potency [3] | Potency [4] | Potency [5] | Potency [6] | Potency [7]

CC(C)(C)c1ccc(CCOc2ncnc3ccccc23)cc1
inactive: Potency [1] | Potency [2] | Potency [3] | Potency [4] | Potency [5] | Potency [6] | Potency [7]

CCC1CCC(=O)O1 (stereo not given)
inactive: Potency [1] | Potency [2] | Potency [3] | Potency [4] | Potency [5] | Potency [6] | Potency [7]

CCc1ccccc1N
inactive: Potency [1] | Potency [2] | Potency [3] | Potency [4] | Potency [5] | Potency [6] | Potency [7] | Potency [8]

C1CS1
inactive: Potency [1] | Potency [2] | Potency [3] | Potency [4] | Potency [5] | Potency [6] | Potency [7] | Potency [8]

COC(=O)Cc1ccccc1
inactive: Potency [1] | Potency [2] | Potency [3] | Potency [4] | Potency [5] | Potency [7]

C[N+](C)(C)CC1CO1 (stereo not given)
inactive: Potency [1] | Potency [2] | Potency [3] | Potency [4] | Potency [5] | Potency [6] | Potency [7] | Potency [8]

CN1CC[C@]23c4c5ccc(O)c4O[C@H]2[C@@H](O)C=C[C@H]3[C@H]1C5
inactive: Potency [1] | Potency [2] | Potency [3] | Potency [4] | Potency [5] | Potency [7]

OCCCl
inactive: Potency [1] | Potency [2] | Potency [3] | Potency [4] | Potency [5] | Potency [6] | Potency [7] | Potency [8]

Reference: PubChem BioAssay (Tox21)
